In PubChem BioAssay AID652100 (National Center for Advancing Translational Sciences (NCATS), 2013):
The source made the active and inactive calls.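 Rule for the calls: active = compounds that bring Gaucher patient macrophage uptake of dying cells up to about normal macrophage levels; inactive = the rest.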

Experiment: Extended Characterization of Activators of N370S glucocerebrosidase as a Potential Chaperone Treatment of Gaucher Disease: Efferocytosis Index
Conditions: Gaucher patient macrophages, apoptotic Jurkat efferocytosis imaging
Text: Glucocerebrosidase (GCase) catalyzes the hydrolysis of beta-glucocerebroside (GC) to glucose and ceramide in lysosomes. Mutations in the glucocerebrosidase gene result in Gaucher disease, an autosomal recessive lysosomal storage disorder. Many of the mutations encountered in patients with Gaucher disease are missense alterations that may cause misfolding, decreased stability and/or mistrafficking of this lysosomal protein. […] These inhibitors include iminosugar analogs and other inhibitors that were discovered as part of previous work. However, the enhancement of enzyme activity by the chaperone action of an enzyme inhibitor must be balanced against the direct inhibition of the enzyme. […] In this extended characterization of our probe, we have further characterized the activity of probes in relevant models of Gaucher disease. This assay examine efferocytosis in patient-derived macrophages following compound incubation. NIH Chemical Genomics Center [NCGC] NIH Molecular Libraries Probe Production Centers Network [MLPCN] MLPCN Grant: MH086442 Assay Submitter (PI): Ellen Sidransky, NHGRI
Jurkat T-cells were stained with green cell tracker (Molecular Probes), and apoptosis was induced using UVB radiation for 2 min (BioRad). […] The number of T-cells taken up by macrophages was counted and normalized to the number of cells per field.

Row | SMILES | outcome
1 | C#Cc1ccc(NC(=O)c2cnn3c(C)cc(C)nc23)cc1 | active; similar to control
